We go through 34 compounds from PubChem BioAssay AID2479 (National Center for Advancing Translational Sciences (NCATS), 2010).

Molecules are shown by their SMILES. Results filed as inconclusive are left out. Activity calls are given as the source filed them. Calls follow the shape of the full dose curve.

The target of the assay is Thyroid hormone receptor beta (Homo sapiens) (UniProt P10828). Put plainly: Gene Reporter Secondary Assay for Inhibitors of the Interaction of Thyroid Hormone Receptor and Steroid Receptor Coregulator 2 in a Thyroid Receptor Assay. Particulars: WRO cells TRb DR4-TRE luciferase reporter, T3, 20 h. The text has this: NIH Molecular Libraries Probe Production Network [MLPCN] NIH Chemical Genomics Center [NCGC] MLPCN Grant: DK058080 Assay Provider: R. Kip Guy, St. Jude Children's Research Hospital NCGC Assay Overview: Thyroid receptor (TR) regulates many homeostatic processes including basal metabolism, cardiovascular function, body weight, and lipid trafficking. TR modulators are potential therapeutics for obesity and hyperlipidemias but current thyroid analogs have undesirable side effects, particularly cardiac stimulation. This secondary assay characterized compounds identified in the qHTS for Inhibitors of the Interaction of Thyroid Hormone Receptor and Steroid Receptor Coregulator 2 (PubChem AID 1485). The human follicular thyroid carcinoma cell line WRO (kindly provided by Dr. M. D. Ringel) stably expresses TRb and a luciferase reporter gene fused to TR response element. The addition of T3 ligand elevates expression of the TRE luciferase reporter (DR4-TRE-luc).
Thyroid hormone receptor beta (Homo sapiens), sequence (P10828 whole entry, looked up): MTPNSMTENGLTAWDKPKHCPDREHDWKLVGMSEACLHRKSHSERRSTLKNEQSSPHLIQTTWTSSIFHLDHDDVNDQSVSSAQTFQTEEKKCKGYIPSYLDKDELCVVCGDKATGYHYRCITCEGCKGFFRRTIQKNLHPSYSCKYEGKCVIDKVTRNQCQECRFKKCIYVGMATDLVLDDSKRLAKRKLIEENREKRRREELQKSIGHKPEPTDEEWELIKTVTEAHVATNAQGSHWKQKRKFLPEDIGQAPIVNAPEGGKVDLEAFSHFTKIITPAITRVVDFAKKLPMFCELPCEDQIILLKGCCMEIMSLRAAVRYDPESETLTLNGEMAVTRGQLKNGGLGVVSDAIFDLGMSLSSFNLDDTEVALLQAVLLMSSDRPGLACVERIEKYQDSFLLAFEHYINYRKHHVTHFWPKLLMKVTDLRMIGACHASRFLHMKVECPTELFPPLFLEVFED
NCGC Assay Protocol Summary: Cells were maintained in RPMI 1640 culture medium supplemented with 10% heat-inactivated FBS, 0.33 mg/ml hygromycin, 0.33 mg/ml geneticin, 50 units/ml penicillin, 50 ug/ml streptomycin. Cells were harvested and resuspended at 330,000 cells/ml in assay medium (50% DMEM 50% F-12 medium without Phenol-Red (Cellgro #16-405-CV), L-glutamine, 10% heat inactivated and charcoal treated FBS, 100 uM non-essential amino acid, 50 units/ml penicillin, 50 ug/ml streptomycin). Cells were dispensed at 8,000 cells/25 ul/well into 384 well plates (Corning 3917) and incubated 12 hr at 37 C and 5% CO2. Following transfer of 130 nL compound (ranging from 0.2 to 52 uM) and T3 (100 nM final concentration), the plates were incubated 20 hr incubation at 37 C and 5% CO2. Plates were then equilibrated at ambient temperature for 30 min, 25 ul of Bright-Glo (Promega) was added and luminescence was detected by an EnVision (PerkinElmer).
Background: Reporter assays use an easily measured gene product as a stand-in for the process of interest.
Turning to `CS(=O)(=O)c1ccc(C(=O)OCC(=O)N2CC(=O)Nc3ccccc32)cc1[N+](=O)[O-]`, the Potency was 15.8 µM (active).

Turning to `CC(=O)N1CCN(C(=O)COC(=O)c2ccc([S+](C)(=O)[O-])c([N+](=O)[O-])c2)CC1`, the outcome was inactive. With `C[S+](=O)([O-])c1ccc(C(=O)OCC(=O)N2CCNC(=O)C2)cc1[N+](=O)[O-]`, the compound was classed as inactive.

As for `O=C(COC(=O)c1cc([N+](=O)[O-])ccc1F)NC1C2CC3CC(C2)CC1C3` (centres undefined), the outcome was inactive.

Consider `CCN1CCN(C(=O)COC(=O)c2ccc(S(C)(=O)=O)c([N+](=O)[O-])c2)C(C)C1` (centres undefined), for which the Potency is 23.5 µM (active). For the compound `O=C(COC(=O)c1cccc([N+](=O)[O-])c1Cl)NC1C2CC3CC(C2)CC1C3` (centres undefined), the compound was called inactive. For `CS(=O)(=O)c1ccc(C(=O)OCC(=O)N2Cc3ccccc3C2)cc1[N+](=O)[O-]`, the Potency was 12.6 µM (active). Consider `O=C(COC(=O)c1ccc(Cl)c([N+](=O)[O-])c1)NC1C2CC3CC(C2)CC1C3` (centres undefined), for which the outcome was inactive. As for `CC(=O)c1cccc(NC(=O)C(C)OC(=O)c2ccc(S(C)(=O)=O)c([N+](=O)[O-])c2)c1` (centres undefined), the Potency is 14.9 µM (active). For `CS(=O)(=O)c1ccc(C(=O)OCC(=O)N2CCc3ccccc32)cc1[N+](=O)[O-]`, the Potency was 18.6 µM (active). The same measure, in the same setting: the result for `Cc1ccccc1NC(=O)COC(=O)c1ccc(S(C)(=O)=O)c([N+](=O)[O-])c1` reads 22.9 µM (active). For the compound `C[S+](=O)([O-])c1ccc(C(=O)OCC(=O)N2CCN([S+](C)(=O)[O-])CC2)cc1[N+](=O)[O-]`, the result was inactive. As to `CS(=O)(=O)c1ccc(-c2nnc(-c3ccccc3)o2)cc1[N+](=O)[O-]`, the Potency is 15.7 µM (active). As for `CN1CCN(C(=O)COC(=O)c2ccc(S(C)(=O)=O)c([N+](=O)[O-])c2)CC1`, the Potency was 33.9 µM (active). On the same count and under the same terms, next, `CS(=O)(=O)c1ccc(C(=O)OCC(=O)N2CCOCC2)cc1[N+](=O)[O-]`: 23 µM (active). Take `O=C(COC(=O)c1ccc2ncsc2c1)NC(=O)C1CCCCC1`: the call was inactive. `CC(=O)Nc1cccc(C(=O)OCC(=O)NC(=O)C2CCCCC2)c1`: the result was inactive. Consider `COc1cccc(CNC(=O)COC(=O)c2ccc(S(C)(=O)=O)c([N+](=O)[O-])c2)c1`, for which the Potency is 21.5 µM (active). Turning to `CCN1CCN(C(=O)COC(=O)c2ccc(S(C)(=O)=O)c([N+](=O)[O-])c2)CC1C` (centres undefined), the Potency is 26.3 µM (active). On to `CS(=O)(=O)c1ccc(-c2nnc(-c3ccccc3)s2)cc1[N+](=O)[O-]`, for which the Potency is 11.1 µM (active). The same measure, in the same setting: the result for `CC1(C)C2CCC1(C)C(NC(=O)COC(=O)c1ccc(S(C)(=O)=O)c([N+](=O)[O-])c1)C2` (centres undefined) reads 12.9 µM (active). Take `CCN(CC)C(=O)COC(=O)c1ccc(S(C)(=O)=O)c([N+](=O)[O-])c1`: the Potency is 16.8 µM (active). Same read-out and setting: next, `CS(=O)(=O)c1ccc(C(=O)OCC(=O)NC(=O)NC2CCCCC2)cc1[N+](=O)[O-]`: 12.7 µM (active). For `O=C(COC(=O)c1ccc(F)c([N+](=O)[O-])c1)NC1C2CC3CC(C2)CC1C3` (centres undefined), the result was inactive. Regarding `CS(=O)(=O)c1ccc(C(=O)OCC(=O)Nc2cc(C(F)(F)F)ccc2Cl)cc1[N+](=O)[O-]`, the Potency was 22.7 µM (active). `O=C(COC(=O)c1cc([N+](=O)[O-])ccc1Cl)NC1C2CC3CC(C2)CC1C3` (centres undefined): the compound was classed as inactive.

Regarding `Cc1cc(C(=O)OCC(=O)NC(=O)C2CCCCC2)ccc1[N+](=O)[O-]`, the call was inactive. `CC1CCCCN1C(=O)COC(=O)c1ccc(S(C)(=O)=O)c([N+](=O)[O-])c1` (centres undefined): the Potency is 12.6 µM (active).

With `C[S+](=O)([O-])c1ccc(C(=O)OCC(=O)NC2C3CC4CC(C3)CC2C4)cc1` (centres undefined), the result was inactive. With `CS(=O)(=O)c1ccc(C(=O)OCC(=O)N2CCCC2)cc1[N+](=O)[O-]`, the Potency is 17.7 µM (active). On to `O=C(COC(=O)c1cccc([N+](=O)[O-])c1)NC1C2CC3CC(C2)CC1C3` (centres undefined), for which the compound was called inactive. As for `Cc1ccc(F)cc1NC(=O)COC(=O)c1ccc(S(C)(=O)=O)c([N+](=O)[O-])c1`, the Potency is 17.9 µM (active). Take `O=C(COC(=O)c1ccc(C(F)(F)F)cc1)NC(=O)C1CCCCC1`: the compound was called inactive. As to `CS(=O)(=O)c1ccc(C(=O)OCC(=O)NCC2CCCO2)cc1[N+](=O)[O-]` (centres undefined), the Potency is 15.2 µM (active).
